In all, about 5,500 compounds went through this assay and about 2,000 (36%) were called active. Roughly 18% stayed inconclusive and do not appear here. Cut-off read from the data, not from the text of the source: active = normalized growth mostly below about 0.91 (no sharp cut-off); inconclusive = no clear call, values can overlap the other calls; inactive = mostly above about 0.92. The list shows a part of the results.
Test: chemical genetic growth profiling, strain panel (AID 1159580);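 note: tested at 20 µM; growth read once vehicle control cultures reached saturation at 30 °C; 1 = growth at the plate median or of vehicle wells; lower values mean less growth of the strain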
Conditions: S. cerevisiae deletion strains, growth OD

Measured: normalized growth

Nc1ccc(CCN2CCN(c3cccc(C(F)(F)F)c3)CC2)cc1
inactive: locus YAL040C, strain CLN3, active compounds read low 1.05 | locus YCL061C, strain MRC1 (second series), active compounds read low 0.973 | locus YDR363W, strain ESC2, active compounds read low 0.894 | locus YER002W, strain NOP16, active compounds read low 1.03 | locus YMR307W, strain GAS1, active compounds read low 1.02 | locus YNL175C, strain NOP13, active compounds read low 1.02 | locus YNL197C, strain WHI3, active compounds read low 1 | locus YNL224C, strain SQS1, active compounds read low 1.01 | locus YOR083W, strain WHI5 (second series), active compounds read low 1.02
active: locus YGR229C, strain SMI1, active compounds read low 0.501

Reference: PubChem BioAssay AID1159580 (chemical genetic matrix, 2015)
